Laboratory results reported in the supplement of paper PMC10849652.
About 7,900 targets were measured; listed, in parts, are those with a hit and a random draw of the rest. About 0.6% of all pairs of compound and target were hits.

Compound: NC(=O)c1cnc(N[C@@H]2CCCC[C@@H]2N)nc1Nc1cccc(-n2nccn2)c1
Experiment: log2 fold change, soluble protein after heating vs DMSO (PISA); higher = thermal stabilisation; K562 cells, 10 uM, 30 min; active = over 0.2 and 3.5 SD of the protein, either way, in both replicates (recomputed)
How it was run: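 K562 cells (2×10^6 cells/mL) were treated with 10 μM compound for 30 min, and aliquots were heated for 3 min over 48°C-58°C. Pooled aliquots were extracted in PBS with 0.5% NP-40 at 4°C, and the supernatant after 21,000xg for 90 min was measured by TMTpro 16plex LC-MS/MS with channel sums equalised. Reported thermal stability, relative to control samples and from duplicates, is a log2 fold change.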

UniProt Q96G97, sequence (Q96G97 whole entry, looked up): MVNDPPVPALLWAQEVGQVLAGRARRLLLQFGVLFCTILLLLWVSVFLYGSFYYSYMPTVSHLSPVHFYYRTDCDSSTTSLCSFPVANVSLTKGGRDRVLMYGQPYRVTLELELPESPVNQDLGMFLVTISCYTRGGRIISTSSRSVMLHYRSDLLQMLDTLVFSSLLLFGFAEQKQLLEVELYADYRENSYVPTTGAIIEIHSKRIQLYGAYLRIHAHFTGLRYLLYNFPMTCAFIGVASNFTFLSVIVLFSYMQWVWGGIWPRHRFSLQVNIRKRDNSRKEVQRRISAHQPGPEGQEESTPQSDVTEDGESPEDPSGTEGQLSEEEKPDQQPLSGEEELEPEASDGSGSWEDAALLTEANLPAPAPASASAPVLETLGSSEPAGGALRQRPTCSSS
UniProt Q14CW9, sequence (Q14CW9 whole entry, looked up): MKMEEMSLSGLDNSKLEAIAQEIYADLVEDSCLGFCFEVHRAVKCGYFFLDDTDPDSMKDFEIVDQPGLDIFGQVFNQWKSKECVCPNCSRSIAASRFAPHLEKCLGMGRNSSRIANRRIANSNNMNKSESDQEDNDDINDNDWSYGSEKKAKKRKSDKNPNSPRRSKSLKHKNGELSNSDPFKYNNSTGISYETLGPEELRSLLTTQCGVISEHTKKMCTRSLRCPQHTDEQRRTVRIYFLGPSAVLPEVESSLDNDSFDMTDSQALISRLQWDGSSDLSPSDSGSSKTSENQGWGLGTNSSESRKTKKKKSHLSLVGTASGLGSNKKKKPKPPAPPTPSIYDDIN
UniProt Q8IUR7, sequence (Q8IUR7 whole entry, looked up): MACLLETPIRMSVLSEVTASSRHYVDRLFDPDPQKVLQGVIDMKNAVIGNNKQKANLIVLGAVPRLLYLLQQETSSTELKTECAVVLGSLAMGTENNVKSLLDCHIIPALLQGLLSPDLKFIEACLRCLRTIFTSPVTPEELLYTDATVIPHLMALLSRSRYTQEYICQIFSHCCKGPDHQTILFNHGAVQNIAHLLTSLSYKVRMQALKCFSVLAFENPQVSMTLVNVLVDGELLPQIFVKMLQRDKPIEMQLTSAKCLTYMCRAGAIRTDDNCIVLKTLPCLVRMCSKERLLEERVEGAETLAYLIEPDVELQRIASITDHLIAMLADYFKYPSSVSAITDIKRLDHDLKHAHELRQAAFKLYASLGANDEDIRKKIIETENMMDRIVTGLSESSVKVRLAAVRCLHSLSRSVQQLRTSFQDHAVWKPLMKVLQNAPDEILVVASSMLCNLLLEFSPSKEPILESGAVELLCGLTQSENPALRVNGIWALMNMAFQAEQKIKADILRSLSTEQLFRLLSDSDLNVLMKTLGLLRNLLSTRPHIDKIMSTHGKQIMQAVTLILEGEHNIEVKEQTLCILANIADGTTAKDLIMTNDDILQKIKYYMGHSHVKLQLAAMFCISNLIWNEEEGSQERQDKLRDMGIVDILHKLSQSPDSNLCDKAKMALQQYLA
UniProt Q13444, sequence (Q13444 whole entry, looked up): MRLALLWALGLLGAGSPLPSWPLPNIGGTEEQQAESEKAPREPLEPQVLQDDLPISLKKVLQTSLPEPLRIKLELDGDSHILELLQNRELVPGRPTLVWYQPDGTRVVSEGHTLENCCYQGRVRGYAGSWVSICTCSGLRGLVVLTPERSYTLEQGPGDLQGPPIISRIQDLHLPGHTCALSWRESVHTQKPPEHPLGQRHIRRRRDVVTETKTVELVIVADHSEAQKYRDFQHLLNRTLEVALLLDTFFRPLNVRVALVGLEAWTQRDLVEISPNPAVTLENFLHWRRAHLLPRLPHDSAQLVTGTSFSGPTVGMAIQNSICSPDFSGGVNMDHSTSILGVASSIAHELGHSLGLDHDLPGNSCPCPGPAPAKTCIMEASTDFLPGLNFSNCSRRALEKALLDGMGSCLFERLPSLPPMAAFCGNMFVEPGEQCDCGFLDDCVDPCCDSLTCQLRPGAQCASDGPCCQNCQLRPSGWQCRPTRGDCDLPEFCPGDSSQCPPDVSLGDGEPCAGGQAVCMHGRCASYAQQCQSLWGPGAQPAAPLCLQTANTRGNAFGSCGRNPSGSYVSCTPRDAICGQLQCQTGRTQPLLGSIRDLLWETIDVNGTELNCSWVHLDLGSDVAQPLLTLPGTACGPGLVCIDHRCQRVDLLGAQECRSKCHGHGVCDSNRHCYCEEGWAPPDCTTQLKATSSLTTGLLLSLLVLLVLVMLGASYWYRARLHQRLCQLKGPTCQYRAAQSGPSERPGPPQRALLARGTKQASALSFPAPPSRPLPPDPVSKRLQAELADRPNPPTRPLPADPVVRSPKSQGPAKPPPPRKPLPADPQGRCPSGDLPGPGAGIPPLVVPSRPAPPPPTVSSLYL
UniProt Q9H0E9, sequence (Q9H0E9 whole entry, looked up): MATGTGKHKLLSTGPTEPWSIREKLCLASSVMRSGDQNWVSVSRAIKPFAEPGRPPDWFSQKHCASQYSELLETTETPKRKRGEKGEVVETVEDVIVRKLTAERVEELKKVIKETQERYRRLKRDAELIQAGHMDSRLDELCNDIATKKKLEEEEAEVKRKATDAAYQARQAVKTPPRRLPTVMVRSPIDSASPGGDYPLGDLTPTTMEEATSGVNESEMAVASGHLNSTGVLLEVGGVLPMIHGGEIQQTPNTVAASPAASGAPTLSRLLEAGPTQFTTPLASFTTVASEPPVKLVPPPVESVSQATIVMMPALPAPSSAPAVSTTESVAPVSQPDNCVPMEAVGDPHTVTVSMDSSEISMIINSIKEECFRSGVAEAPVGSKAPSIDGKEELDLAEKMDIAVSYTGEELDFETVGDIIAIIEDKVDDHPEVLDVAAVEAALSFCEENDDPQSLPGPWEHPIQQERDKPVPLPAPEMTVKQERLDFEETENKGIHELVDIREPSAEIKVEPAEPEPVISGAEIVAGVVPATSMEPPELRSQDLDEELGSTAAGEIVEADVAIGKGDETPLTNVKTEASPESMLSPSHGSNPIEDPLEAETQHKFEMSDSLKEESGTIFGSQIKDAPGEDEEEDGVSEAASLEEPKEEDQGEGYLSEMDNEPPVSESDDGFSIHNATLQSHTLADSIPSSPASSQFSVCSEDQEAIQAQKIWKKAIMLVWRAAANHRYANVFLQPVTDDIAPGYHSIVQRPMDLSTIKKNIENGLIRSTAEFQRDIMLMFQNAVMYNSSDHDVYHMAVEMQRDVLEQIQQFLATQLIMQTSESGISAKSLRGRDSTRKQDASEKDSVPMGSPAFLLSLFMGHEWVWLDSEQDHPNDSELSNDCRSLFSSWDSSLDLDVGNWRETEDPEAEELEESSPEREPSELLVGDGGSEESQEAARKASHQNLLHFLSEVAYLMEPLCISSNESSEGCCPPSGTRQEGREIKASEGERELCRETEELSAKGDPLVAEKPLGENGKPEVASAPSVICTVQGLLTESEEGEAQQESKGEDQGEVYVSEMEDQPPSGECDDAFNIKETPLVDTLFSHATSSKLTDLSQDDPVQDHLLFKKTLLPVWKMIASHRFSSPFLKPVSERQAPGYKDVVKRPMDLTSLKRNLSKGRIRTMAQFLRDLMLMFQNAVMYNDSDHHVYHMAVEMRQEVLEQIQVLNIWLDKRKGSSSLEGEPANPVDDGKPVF
UniProt P25440, sequence (P25440 whole entry, looked up): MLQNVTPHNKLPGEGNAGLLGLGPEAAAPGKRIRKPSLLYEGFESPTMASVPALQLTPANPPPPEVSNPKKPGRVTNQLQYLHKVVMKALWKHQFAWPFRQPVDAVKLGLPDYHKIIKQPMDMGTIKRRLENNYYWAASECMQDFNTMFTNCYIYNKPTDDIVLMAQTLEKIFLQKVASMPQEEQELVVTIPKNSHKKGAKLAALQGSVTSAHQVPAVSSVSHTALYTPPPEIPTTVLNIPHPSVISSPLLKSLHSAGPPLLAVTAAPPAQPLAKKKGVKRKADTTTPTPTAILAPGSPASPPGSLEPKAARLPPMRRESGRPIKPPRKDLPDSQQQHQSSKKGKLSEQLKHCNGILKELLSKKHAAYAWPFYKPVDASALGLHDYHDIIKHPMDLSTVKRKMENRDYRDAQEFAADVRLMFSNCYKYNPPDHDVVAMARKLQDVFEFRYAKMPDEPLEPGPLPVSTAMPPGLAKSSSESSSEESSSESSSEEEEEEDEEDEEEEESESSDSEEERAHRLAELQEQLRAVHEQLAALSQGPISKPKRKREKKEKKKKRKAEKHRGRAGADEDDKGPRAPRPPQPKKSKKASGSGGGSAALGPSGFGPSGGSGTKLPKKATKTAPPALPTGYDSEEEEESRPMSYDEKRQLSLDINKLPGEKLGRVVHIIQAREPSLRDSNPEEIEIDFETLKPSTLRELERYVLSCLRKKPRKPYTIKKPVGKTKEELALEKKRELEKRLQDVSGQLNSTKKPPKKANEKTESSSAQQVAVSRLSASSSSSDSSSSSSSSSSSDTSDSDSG
UniProt Q96F25, sequence (Q96F25 whole entry, looked up): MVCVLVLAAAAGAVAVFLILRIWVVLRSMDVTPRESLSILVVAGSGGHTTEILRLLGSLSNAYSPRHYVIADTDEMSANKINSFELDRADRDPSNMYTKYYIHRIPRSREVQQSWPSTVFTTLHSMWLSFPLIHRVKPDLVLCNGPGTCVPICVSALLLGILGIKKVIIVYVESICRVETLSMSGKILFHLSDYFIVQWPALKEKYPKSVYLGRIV
UniProt P55008, sequence (P55008 whole entry, looked up): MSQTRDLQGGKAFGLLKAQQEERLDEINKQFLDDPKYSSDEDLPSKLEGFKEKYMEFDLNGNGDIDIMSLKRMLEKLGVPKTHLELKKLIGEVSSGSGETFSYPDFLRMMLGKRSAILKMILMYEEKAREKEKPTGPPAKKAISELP
UniProt Q8NFV4, sequence (Q8NFV4 whole entry, looked up): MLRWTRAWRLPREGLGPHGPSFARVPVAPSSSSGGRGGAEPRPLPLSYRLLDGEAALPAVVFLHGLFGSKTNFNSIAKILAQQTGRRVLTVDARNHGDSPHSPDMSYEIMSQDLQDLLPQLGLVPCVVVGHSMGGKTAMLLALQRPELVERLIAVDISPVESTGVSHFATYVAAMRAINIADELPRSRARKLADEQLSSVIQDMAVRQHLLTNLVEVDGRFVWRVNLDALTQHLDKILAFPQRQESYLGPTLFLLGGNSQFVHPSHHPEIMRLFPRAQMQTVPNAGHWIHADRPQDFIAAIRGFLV

log2 fold change, inactive:
AUNIP isoform 2 (UniProt Q9H7T9) -0.037
ARMC8 isoform 6 (UniProt Q8IUR7) -0.023
BRIP1 (UniProt Q9BX63) -0.139
AUH (UniProt Q13825) 0.011
ARHGAP25 isoform 4 (UniProt P42331) 0.068
BSCL2 isoform 4 (UniProt Q96G97) -0.197
BRD8 isoform 2 (UniProt Q9H0E9) -0.205
AIF1 (UniProt P55008) 0.004
BRMS1 (UniProt Q9HCU9) 0.15
ATXN3 isoform 1 (UniProt P54252) -0.256
ABCA3 (UniProt Q99758) -0.001
ATXN7L3 isoform 2 (UniProt Q14CW9) 0.033
BRD2 isoform 2 (UniProt P25440) -0.209
ADAM15 (UniProt Q13444) 0.034
ABCA4 (UniProt P78363) -0.092
ABHD11 (UniProt Q8NFV4) -0.089
AGAP3 isoform 4 (UniProt Q96P47) -0.128
BRAF, A0A2R8Y8E0 0.214
ALG14 (UniProt Q96F25) 0.018
ARL4A (UniProt P40617) -0.276
BRAF (UniProt P15056) -0.079
ALDH2 isoform 2 (UniProt P05091) -0.389
AARSD1 (UniProt Q9BTE6) -0.066
